Results: PubChem BioAssay (Tox21)
Values joined by “and” are separate entries in the source; they are usually repeats but may differ in a detail not shown here. Identical values can stand only once. A number with no mark means an inactive call. Inconclusive results are not listed. Active and inactive are the calls of the source. Calls follow the shape of the dose curve; as a rule, active = well fitted curve in the direction sought with a large enough effect in the repeat runs; inconclusive = weak or mixed curves; inactive = no such curve, though single readings can be large; an effect the other way counts as inactive or inconclusive.

assay: Caspase-3/7 induction in CHO-K1 cells by small molecules, qHTS cell viability counter screen (AID 1346979); conditions: CellTiter-Fluor fluorescence, 17 h; series mostly up to 92.4 µM; activity change, negative = cytotoxicity: at the top concentration; also: nearly all actives have a fitted effect of over 35% in size
In short: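 In the same wells as the caspase read, viability of compound-treated wild-type CHO-K1 cells was assessed using CellTiter-Fluor, added after 16hr at 37C and measured by fluorescence following 1hr further incubation.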
% is scaled to controls: 0 for no effect and ±100 for the full control effect; potency is read from the fitted curve at half-maximal effect.

| Structure (SMILES) | activity change, negative = cytotoxicity | Potency |
| --- | --- | --- |
| CC(C)CCOCCC(C)C | 0.973% |  |
| c1cc[nH]c1 | 9.13% |  |
| CC(=O)C=O | 4.6% |  |
| CC(=O)OC(OC(C)=O)c1ccc([N+](=O)[O-])o1 |  | 15.6 µM (active) |
| Cc1cc(C)c(C=O)c(C)c1 | 4.92% |  |
| C/C=C/C=N/NC(=O)c1ccncc1 | -0.26% [at 42.5 µM] |  |
| Cn1cccc1 | 9.8% |  |
| COc1cccc(OC)c1O | -1.54% |  |
| c1cc(OCC2CO2)cc(OCC2CO2)c1 (stereo not drawn) |  | 60.6 µM (active) |
| CCCCCCCCCCCCCC[n+]1ccccc1 |  | 27.3 µM (active) |
| CCN(CC)CCNc1ccc(CO)c2sc3ccccc3c(=O)c12 |  | 23.7 µM (active) |
| CCCCCCC(C)OC(=O)COc1nc(F)c(Cl)c(N)c1Cl (stereo not drawn) | 9.21% |  |
| CC1(C)C(=O)N(Br)C(=O)N1Br | 1.79% |  |
| CSc1ccc2c(c1)N(CCC1CCCCN1C)c1ccccc1S2 (stereo not drawn) |  | 15.3 µM (active) and 29.8 µM (active) |
| CCCCCCCCCCCCCc1ccccc1 | 6.83% [at 42.5 µM] |  |
| Oc1cc2ccccc2cc1O | -2.39% |  |
| CCN(CC)c1cccc(C)c1 | -1.8% |  |
| CC[N+](CC)(CC)Cc1ccccc1 | 3.68% |  |

| Structure (SMILES) | activity change, negative = cytotoxicity | Potency |
| --- | --- | --- |
| CC(=O)c1ccccc1N | 7.53% |  |
| CN1[C@@H]2CC[C@H]1CC(OC(=O)C(CO)c1ccccc1)C2 (stereo partly drawn) |  | inactive |
| C#CC(O)CCC (stereo not drawn) | 7.67% |  |
| CCO[Si](C)(C)OCC | -1.08% |  |
| COC(=O)[C@]1(C)CCC[C@@]2(C)[C@H]1CC=C1C=C(C(C)C)CC[C@@H]12 | -0.31% |  |
| CCCCCCCCCCCCOC(=O)c1cc(O)c(O)c(O)c1 |  | 9.65 µM (active) and 7.7 µM (active) |
| COC(=O)CC#N | -3.09% |  |
| O=C=NCc1cccc(CN=C=O)c1 | 0.691% [at 19 µM] |  |
| CCOC(=O)COc1ccc(C)cc1 | 10.3% |  |
| [O]=[Zr] | -2.4% |  |
| Cn1cnc2ncnc(N)c21 | 5.91% [at 42.5 µM] |  |
| CCCCCCCC/C=C\CCCCCCCC(=O)OCCOC(=O)CCCCCCC/C=C\CCCCCCCC | -2.18% |  |
| NCCCC(O)(P(=O)(O)O)P(=O)(O)O | 11.1% [at 42.5 µM] |  |
| C=CC(=O)OCCN(CC)CC | -1.21% |  |
| OCCN1CN(CCO)CN(CCO)C1 | 0.345% |  |
| Cc1ccc(O)cn1 | -0.97% |  |
| CCCC(O)C(O)CO (stereo not drawn) | 1.51% |  |
| C/C=C/c1ccc(OC)c(OC)c1 | 1.93% |  |

assay: Caspase-3/7 induction in CHO-K1 cells by small molecules, qHTS assay (AID 1346980); conditions: CHO-K1 caspase-3/7 induction, Caspase-Glo luminescence, 17 h; series mostly up to 92.4 µM; caspase-3/7 activation: at the top concentration; also: nearly all actives have a fitted effect of over 15% in size
In short: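 Luminescent Caspase-Glo 3/7 read (30min, room temperature) quantified apoptosis induction. Cells were wild-type CHO-K1, treated with compound for 17hr at 37 C and 5% CO2.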

| Structure (SMILES) | caspase-3/7 activation | Potency |
| --- | --- | --- |
| CC(C)CCOCCC(C)C | 0.882% |  |
| c1cc[nH]c1 | 0.0471% |  |
| CC(=O)C=O | -0.165% |  |
| CC(=O)OC(OC(C)=O)c1ccc([N+](=O)[O-])o1 | -5.52% |  |
| Cc1cc(C)c(C=O)c(C)c1 | 0.127% |  |
| C/C=C/C=N/NC(=O)c1ccncc1 | -0.053% [at 42.5 µM] |  |
| Cn1cccc1 | 3.19% |  |
| COc1cccc(OC)c1O | 0.226% |  |
| c1cc(OCC2CO2)cc(OCC2CO2)c1 (stereo not drawn) | 1.21% |  |
| CCCCCCCCCCCCCC[n+]1ccccc1 | 4.06% |  |
| CCN(CC)CCNc1ccc(CO)c2sc3ccccc3c(=O)c12 | 0.68% [at 42.5 µM] |  |
| CCCCCCC(C)OC(=O)COc1nc(F)c(Cl)c(N)c1Cl (stereo not drawn) | 0.873% |  |
| CC1(C)C(=O)N(Br)C(=O)N1Br | -0.862% |  |
| CSc1ccc2c(c1)N(CCC1CCCCN1C)c1ccccc1S2 (stereo not drawn) |  | 19.3 µM (active) |
| CCCCCCCCCCCCCc1ccccc1 | -1.3% [at 42.5 µM] |  |
| Oc1cc2ccccc2cc1O | 2.52% |  |
| CCN(CC)c1cccc(C)c1 | -0.737% |  |
| CC[N+](CC)(CC)Cc1ccccc1 | -0.192% |  |

| Structure (SMILES) | caspase-3/7 activation | Potency |
| --- | --- | --- |
| CC(=O)c1ccccc1N | 1.91% |  |
| CN1[C@@H]2CC[C@H]1CC(OC(=O)C(CO)c1ccccc1)C2 (stereo partly drawn) |  | inactive |
| C#CC(O)CCC (stereo not drawn) | 0.117% |  |
| CCO[Si](C)(C)OCC | 0.762% |  |
| COC(=O)[C@]1(C)CCC[C@@]2(C)[C@H]1CC=C1C=C(C(C)C)CC[C@@H]12 | 2.4% |  |
| CCCCCCCCCCCCOC(=O)c1cc(O)c(O)c(O)c1 |  | inactive |
| COC(=O)CC#N | 1.06% |  |
| O=C=NCc1cccc(CN=C=O)c1 | -0.138% [at 19 µM] |  |
| CCOC(=O)COc1ccc(C)cc1 | 0.544% |  |
| [O]=[Zr] | 0.75% |  |
| Cn1cnc2ncnc(N)c21 | 0.106% [at 42.5 µM] |  |
| CCCCCCCC/C=C\CCCCCCCC(=O)OCCOC(=O)CCCCCCC/C=C\CCCCCCCC | -0.476% |  |
| NCCCC(O)(P(=O)(O)O)P(=O)(O)O | -0.257% [at 42.5 µM] |  |
| C=CC(=O)OCCN(CC)CC | -0.773% |  |
| OCCN1CN(CCO)CN(CCO)C1 | -0.784% |  |
| Cc1ccc(O)cn1 | -0.0963% |  |
| CCCC(O)C(O)CO (stereo not drawn) | 0.207% |  |
| C/C=C/c1ccc(OC)c(OC)c1 | -0.682% |  |

assay: Caspase-3/7 induction in HepG2 cells by small molecules, qHTS cell viability counter screen (AID 1346981); conditions: CellTiter-Fluor fluorescence, 17 h; series mostly up to 92.4 µM; activity change, negative = cytotoxicity: at the top concentration; also: nearly all actives have a fitted effect of over 30% in size
In short: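 The parent HepG2 line is plated at 2,000 cells per well and rested 5 hr before compound pinning from DMSO stocks. Following a 16-hr treatment at 37 C, a fluorogenic live-cell substrate (CellTiter-Fluor) reports viability after 1 hr.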

| Structure (SMILES) | activity change, negative = cytotoxicity | Potency |
| --- | --- | --- |
| CC(C)CCOCCC(C)C | 2.35% |  |
| c1cc[nH]c1 | 5.46% |  |
| CC(=O)C=O | 3.59% |  |
| CC(=O)OC(OC(C)=O)c1ccc([N+](=O)[O-])o1 |  | 62.2 µM (active) |
| Cc1cc(C)c(C=O)c(C)c1 | 0.837% |  |
| C/C=C/C=N/NC(=O)c1ccncc1 | 0.443% [at 42.5 µM] |  |
| Cn1cccc1 | -1.08% |  |
| COc1cccc(OC)c1O | 0.195% |  |
| c1cc(OCC2CO2)cc(OCC2CO2)c1 (stereo not drawn) |  | 60.6 µM (active) |
| CCCCCCCCCCCCCC[n+]1ccccc1 |  | 27.3 µM (active) |
| CCN(CC)CCNc1ccc(CO)c2sc3ccccc3c(=O)c12 |  | 13.3 µM (active) |
| CCCCCCC(C)OC(=O)COc1nc(F)c(Cl)c(N)c1Cl (stereo not drawn) | -0.311% |  |
| CC1(C)C(=O)N(Br)C(=O)N1Br | 4.76% |  |
| CSc1ccc2c(c1)N(CCC1CCCCN1C)c1ccccc1S2 (stereo not drawn) |  | 60.9 µM (active) and 29.8 µM (active) |
| CCCCCCCCCCCCCc1ccccc1 | 4.45% [at 42.5 µM] |  |
| Oc1cc2ccccc2cc1O | 7.9% |  |
| CCN(CC)c1cccc(C)c1 | -0.054% |  |
| CC[N+](CC)(CC)Cc1ccccc1 | 3.93% |  |

| Structure (SMILES) | activity change, negative = cytotoxicity | Potency |
| --- | --- | --- |
| CC(=O)c1ccccc1N | 7.62% |  |
| CN1[C@@H]2CC[C@H]1CC(OC(=O)C(CO)c1ccccc1)C2 (stereo partly drawn) |  | inactive |
| C#CC(O)CCC (stereo not drawn) | -8.23% |  |
| CCO[Si](C)(C)OCC | -2.57% |  |
| COC(=O)[C@]1(C)CCC[C@@]2(C)[C@H]1CC=C1C=C(C(C)C)CC[C@@H]12 | -3.03% |  |
| CCCCCCCCCCCCOC(=O)c1cc(O)c(O)c(O)c1 |  | 60.9 µM (active) |
| COC(=O)CC#N | 0.571% |  |
| O=C=NCc1cccc(CN=C=O)c1 | 9.74% [at 19 µM] |  |
| CCOC(=O)COc1ccc(C)cc1 | 3.32% |  |
| [O]=[Zr] | 4.64% |  |
| Cn1cnc2ncnc(N)c21 | 9.94% [at 42.5 µM] |  |
| CCCCCCCC/C=C\CCCCCCCC(=O)OCCOC(=O)CCCCCCC/C=C\CCCCCCCC | -3.72% |  |
| NCCCC(O)(P(=O)(O)O)P(=O)(O)O | 5.43% [at 42.5 µM] |  |
| C=CC(=O)OCCN(CC)CC | 1.9% |  |
| OCCN1CN(CCO)CN(CCO)C1 | 7.92% |  |
| Cc1ccc(O)cn1 | 0.209% |  |
| CCCC(O)C(O)CO (stereo not drawn) | -0.519% |  |
| C/C=C/c1ccc(OC)c(OC)c1 | -3.83% |  |
